According to PubChem BioAssay AID1159580 (chemical genetic matrix, 2015):
Several values for one entry are separate records, joined by “and”; a condition that tells them apart may be missing. Equal values may be shown once. Screen size: about 5,500 compounds; about 2,000 (36%) were called active. Inconclusive results (about 18%) are left out. Rule as the data show it: active = normalized growth mostly below about 0.91 (no sharp cut-off); inconclusive = no clear call, values can overlap the other calls; inactive = mostly above about 0.92. The list shows a part of the results. The source holds several records for some structures; these can differ, active in one and inactive in another.

Assay: chemical genetic growth profiling, strain panel (AID 1159580);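 also: tested at 20 µM; growth read once vehicle control cultures reached saturation at 30 °C; 1 = growth at the plate median or of vehicle wells; lower values mean less growth of the strain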
Conditions: growth OD

SMILES: CCn1cc(C(=O)O)c(=O)c2ccc(C)nc21
- normalized growth (S. cerevisiae deletion strains, locus YKL009W, strain mrt4, stronger effect = lower value): 0.91 (inactive)
- normalized growth (S. cerevisiae deletion strains, locus YKL068W, stronger effect = lower value): 0.942 (inactive)
- normalized growth (S. cerevisiae deletion strains, locus YKL085W, strain MDH1 (second series), stronger effect = lower value): 0.938 (inactive)
- normalized growth (S. cerevisiae deletion strains, locus YKL085W, strain MDH1, stronger effect = lower value): 0.938 (inactive)
- normalized growth (S. cerevisiae deletion strains, locus YKL160W, strain elf1, stronger effect = lower value): 0.976 (inactive)
- normalized growth (S. cerevisiae deletion strains, locus YKL190W, strain CNB1, stronger effect = lower value): 0.933 (inactive)
- normalized growth (S. cerevisiae deletion strains, locus YKR001C, strain vps1, stronger effect = lower value): 0.812 (active)
- normalized growth (S. cerevisiae deletion strains, locus YKR026C, strain gcn3, stronger effect = lower value): 0.965 (inactive)
- normalized growth (S. cerevisiae deletion strains, locus YKR091W, strain srl3, stronger effect = lower value): 0.926 (active)
- normalized growth (S. cerevisiae deletion strains, locus YLL001W, strain dnm1, stronger effect = lower value): 0.946 (inactive)
- normalized growth (S. cerevisiae deletion strains, locus YLL026W, stronger effect = lower value): 0.94 (inactive)
- normalized growth (S. cerevisiae deletion strains, locus YLL041C, strain sdh2, stronger effect = lower value): 0.931 (inactive)
- normalized growth (S. cerevisiae deletion strains, locus YLR027C, strain aat2, stronger effect = lower value): 0.942 (inactive)
- normalized growth (S. cerevisiae deletion strains, locus YLR039C, strain RIC1, stronger effect = lower value): 0.447 (active)
- normalized growth (S. cerevisiae deletion strains, locus YLR058C, strain SHM2, stronger effect = lower value): 0.921 (inactive)
- normalized growth (S. cerevisiae deletion strains, locus YLR102C, strain apc9, stronger effect = lower value): 0.933 (inactive)
- normalized growth (S. cerevisiae deletion strains, locus YLR113W, strain HOG1, stronger effect = lower value): 0.94 (inactive)
- normalized growth (S. cerevisiae deletion strains, locus YLR221C, strain rsa3, stronger effect = lower value): 0.943 (inactive)
- normalized growth (S. cerevisiae deletion strains, locus YLR258W, strain gsy2, stronger effect = lower value): 0.939 (inactive)
- normalized growth (S. cerevisiae deletion strains, locus YLR262C, strain YPT6 (second series), stronger effect = lower value): 0.297 (active)
- normalized growth (S. cerevisiae deletion strains, locus YLR262C, strain YPT6, stronger effect = lower value): 0.406 (active)
- normalized growth (S. cerevisiae deletion strains, locus YLR268W, strain sec22, stronger effect = lower value): 0.868 (active)
- normalized growth (S. cerevisiae deletion strains, locus YLR320W, strain mms22, stronger effect = lower value): 0.976 (inactive)
- normalized growth (S. cerevisiae deletion strains, locus YLR330W, strain CHS5, stronger effect = lower value): 0.949 (inactive)
- normalized growth (S. cerevisiae deletion strains, locus YLR342W, strain FKS1 (second series), stronger effect = lower value): 0.958 (inactive)
- normalized growth (S. cerevisiae deletion strains, locus YLR342W, strain FKS1, stronger effect = lower value): 0.912 (inactive)
- normalized growth (S. cerevisiae deletion strains, locus YLR357W, strain rsc2, stronger effect = lower value): 1.09 (inactive)
- normalized growth (S. cerevisiae deletion strains, locus YLR370C, strain arc18, stronger effect = lower value): 0.943 (inactive)
- normalized growth (S. cerevisiae deletion strains, locus YLR371W, strain rom2, stronger effect = lower value): 0.941 (inactive)
- normalized growth (S. cerevisiae deletion strains, locus YLR384C, strain iki3, stronger effect = lower value): 0.926 (inactive)
- normalized growth (S. cerevisiae deletion strains, locus YLR418C, strain cdc73, stronger effect = lower value): 0.852 (inactive)
- normalized growth (S. cerevisiae deletion strains, locus YML016C, strain PPZ1, stronger effect = lower value): 0.887 (active)
- normalized growth (S. cerevisiae deletion strains, locus YML032C, strain rad52, stronger effect = lower value): 0.883 (active)
- normalized growth (S. cerevisiae deletion strains, locus YML120C, strain ndi1, stronger effect = lower value): 0.954 (inactive)
- normalized growth (S. cerevisiae deletion strains, locus YML124C, strain tub3, stronger effect = lower value): 0.916 (active)
- normalized growth (S. cerevisiae deletion strains, locus YMR058W, strain fet3, stronger effect = lower value): 0.943 (inactive)
- normalized growth (S. cerevisiae deletion strains, locus YMR078C, strain ctf18, stronger effect = lower value): 0.927 (inactive)
- normalized growth (S. cerevisiae deletion strains, locus YMR125W, strain sto1, stronger effect = lower value): 1.02 (inactive)
- normalized growth (S. cerevisiae deletion strains, locus YMR129W, stronger effect = lower value): 0.941 (inactive)
- normalized growth (S. cerevisiae deletion strains, locus YMR205C, strain PFK2, stronger effect = lower value): 0.986 (inactive)
- normalized growth (S. cerevisiae deletion strains, locus YMR223W, strain ubp8, stronger effect = lower value): 0.947 (inactive)
- normalized growth (S. cerevisiae deletion strains, locus YMR231W, strain pep5, stronger effect = lower value): 0.891 (active)
- normalized growth (S. cerevisiae deletion strains, locus YMR263W, strain SAP30, stronger effect = lower value): 0.97 (inactive)
- normalized growth (S. cerevisiae deletion strains, locus YMR307W, strain GAS1, stronger effect = lower value): 0.756 (inactive)
- normalized growth (S. cerevisiae deletion strains, locus YNL067W, strain RPL9B, stronger effect = lower value): 0.949 (inactive)
- normalized growth (S. cerevisiae deletion strains, locus YNL071W, strain lat1, stronger effect = lower value): 0.925 (inactive)
- normalized growth (S. cerevisiae deletion strains, locus YNL128W, strain TEP1, stronger effect = lower value): 0.941 (inactive)
- normalized growth (S. cerevisiae deletion strains, locus YNL153C, strain GIM3, stronger effect = lower value): 0.971 (inactive) and 1.01 (inactive)
- normalized growth (S. cerevisiae deletion strains, locus YNL175C, strain NOP13, stronger effect = lower value): 0.944 (inactive)
- normalized growth (S. cerevisiae deletion strains, locus YNL183C, strain NPR1, stronger effect = lower value): 0.911 (inactive)
- normalized growth (S. cerevisiae deletion strains, locus YNL197C, strain WHI3, stronger effect = lower value): 0.939 (inactive)
- normalized growth (S. cerevisiae deletion strains, locus YNL209W, strain ssb2, stronger effect = lower value): 0.929 (inactive)
- normalized growth (S. cerevisiae deletion strains, locus YNL224C, strain SQS1, stronger effect = lower value): 0.944 (inactive)
- normalized growth (S. cerevisiae deletion strains, locus YNL233W, strain BNI4, stronger effect = lower value): 0.994 (inactive)
- normalized growth (S. cerevisiae deletion strains, locus YNL248C, strain rpa49, stronger effect = lower value): 0.984 (inactive)
- normalized growth (S. cerevisiae deletion strains, locus YNL250W, strain rad50, stronger effect = lower value): 0.939 (inactive)
- normalized growth (S. cerevisiae deletion strains, locus YNL271C, strain bni1, stronger effect = lower value): 0.864 (active)
- normalized growth (S. cerevisiae deletion strains, locus YNL298W, strain CLA4, stronger effect = lower value): 0.871 (active)
- normalized growth (S. cerevisiae deletion strains, locus YNL307C, strain MCK1, stronger effect = lower value): 0.955 (inactive)
- normalized growth (S. cerevisiae deletion strains, locus YNL322C, strain KRE1 (second series), stronger effect = lower value): 0.983 (inactive)
- normalized growth (S. cerevisiae deletion strains, locus YNL322C, strain KRE1, stronger effect = lower value): 0.933 (inactive) and 0.965 (inactive)
- normalized growth (S. cerevisiae deletion strains, locus YNR049C, strain mso1, stronger effect = lower value): 0.937 (inactive)
- normalized growth (S. cerevisiae deletion strains, locus YNR052C, strain pop2, stronger effect = lower value): 0.803 (active)
- normalized growth (S. cerevisiae deletion strains, locus YOL006C, strain TOP1, stronger effect = lower value): 1.04 (inactive)
- normalized growth (S. cerevisiae deletion strains, locus YOL012C, strain htz1): 0.496 (inactive)
- normalized growth (S. cerevisiae deletion strains, locus YOL147C, strain pex11, stronger effect = lower value): 0.926 (active)
- normalized growth (S. cerevisiae deletion strains, locus YOR001W, strain rrp6, stronger effect = lower value): 0.828 (active)
- normalized growth (S. cerevisiae deletion strains, locus YOR061W, strain CKA2, stronger effect = lower value): 0.898 (inactive)
- normalized growth (S. cerevisiae deletion strains, locus YOR069W, strain VPS5, stronger effect = lower value): 0.918 (active)
- normalized growth (S. cerevisiae deletion strains, locus YOR070C, strain gyp1, stronger effect = lower value): 0.935 (inactive)
- normalized growth (S. cerevisiae deletion strains, locus YOR080W, strain dia2, stronger effect = lower value): 0.927 (inactive)
- normalized growth (S. cerevisiae deletion strains, locus YOR083W, strain WHI5 (second series), stronger effect = lower value): 0.968 (inactive)
- normalized growth (S. cerevisiae deletion strains, locus YOR083W, strain WHI5, stronger effect = lower value): 0.935 (inactive)
- normalized growth (S. cerevisiae deletion strains, locus YOR106W, strain vam3, stronger effect = lower value): 0.964 (inactive)
- normalized growth (S. cerevisiae deletion strains, locus YOR136W, strain idh2, stronger effect = lower value): 0.969 (inactive)
- normalized growth (S. cerevisiae deletion strains, locus YOR144C, strain elg1, stronger effect = lower value): 0.914 (active)
- normalized growth (S. cerevisiae deletion strains, locus YOR184W, strain ser1, stronger effect = lower value): 0.882 (inactive)
- normalized growth (S. cerevisiae deletion strains, locus YOR231W, strain MKK1, stronger effect = lower value): 0.888 (inactive)
- normalized growth (S. cerevisiae deletion strains, locus YOR265W, strain rbl2, stronger effect = lower value): 0.93 (inactive)
- normalized growth (S. cerevisiae deletion strains, locus YOR270C, strain vph1, stronger effect = lower value): 1.08 (inactive)
- normalized growth (S. cerevisiae deletion strains, locus YOR290C, strain snf2, stronger effect = lower value): 0.962 (inactive)
- normalized growth (S. cerevisiae deletion strains, locus YOR316C, strain cot1, stronger effect = lower value): 0.926 (inactive)
- normalized growth (S. cerevisiae deletion strains, locus YPL051W, strain arl3, stronger effect = lower value): 0.903 (active)
- normalized growth (S. cerevisiae deletion strains, locus YPL055C, strain LGE1, stronger effect = lower value): 1.05 (inactive) and 1.03 (inactive)
- normalized growth (S. cerevisiae deletion strains, locus YPL078C, strain atp4, stronger effect = lower value): 0.927 (inactive)
- normalized growth (S. cerevisiae deletion strains, locus YPL106C, strain sse1, stronger effect = lower value): 1.06 (inactive)
- normalized growth (S. cerevisiae deletion strains, locus YPL240C, strain hsp82, stronger effect = lower value): 0.931 (inactive)
- normalized growth (S. cerevisiae deletion strains, locus YPL241C, strain CIN2, stronger effect = lower value): 0.945 (inactive) and 0.927 (active)
- normalized growth (S. cerevisiae deletion strains, locus YPL256C, strain CLN2, stronger effect = lower value): 0.993 (inactive)
- normalized growth (S. cerevisiae deletion strains, locus YPR119W, strain clb2, stronger effect = lower value): 0.918 (active)
- normalized growth (S. cerevisiae deletion strains, locus YPR141C, strain kar3, stronger effect = lower value): 0.954 (inactive)
- normalized growth (S. cerevisiae deletion strains, locus YPR163C, strain tif3, stronger effect = lower value): 0.882 (active)
- normalized growth (S. cerevisiae deletion strains, locus YPR167C, strain met16, stronger effect = lower value): 0.929 (inactive)
- normalized growth (S. cerevisiae deletion strains, strain wtn01, stronger effect = lower value): 0.915 (inactive)
- normalized growth (S. cerevisiae strains, strain wild type, stronger effect = lower value): 0.932 (inactive)
